# Reference: the supplement of paper PMC6522484
# ± gives the standard deviation of the averaged measurements.
# Columns and labels:
# [1] = tested on: DLD1; experiment: cell viability (CellTiter-Glo) relative to plate median (fraction of plate median); higher = more viable cells; conditions: 5 µM; treatment time 24 h; reporter: 7TFP
# Summary of the method: (§1)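 Per-well firefly luciferase or CellTiterGlo luminescence, normalised to the plate median, is what is reported. It was measured in colorectal cancer cells with stable lentiviral TCF/Wnt firefly luciferase reporters after a 24 h treatment with library compounds at a final 5 µM. The mean of two independent replicates is given.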
# [2] = tested on: HCT116; experiment: as above; conditions: 5 µM; treatment time 24 h; reporter: TCF4/Wnt
# Summary of the method: as §1
# [3] = tested on: SW480; experiment: as above; conditions: 5 µM; treatment time 24 h; reporter: 7TFP
# Summary of the method: as §1
# [4] = tested on: DLD1; experiment: TCF/Wnt firefly luciferase reporter signal relative to plate median (fraction of plate median); higher = higher Wnt reporter signal; conditions: 5 µM; treatment time 24 h; reporter: 7TFP
# Summary of the method: as §1
# [5] = tested on: SW480; experiment: as above; conditions: 5 µM; treatment time 24 h; reporter: 7TFP
# Summary of the method: as §1
SMILES,cell viability [1],cell viability [2],cell viability [3],TCF/Wnt firefly luciferase reporter signal [4],TCF/Wnt firefly luciferase reporter signal [5]
Cn1nnnc1SCC1=C(C(=O)O)N2C(=O)[C@@H](NC(=O)[C@H](OC=O)c3ccccc3)[C@H]2SC1,1.02,0.932 ± 0.056,1.03 ± 0.044,0.9225 ± 0.00071,0.992 ± 0.04
C[n+]1c2cc(N)ccc2cc2ccc(N)cc21,1.05 ± 0.014,0.951 ± 0.084,1.08 ± 0.042,1.4 ± 0.27,1.01 ± 0.08
CCN(CC)CCOCCOC(=O)C1(c2ccccc2)CCCC1,1.03 ± 0.13,0.887 ± 0.1,0.916 ± 0.013,1.12 ± 0.16,1.04 ± 0.028
Cc1cc(=O)oc2cc(O)c(O)cc12,0.951 ± 0.035,0.886 ± 0.071,0.98 ± 0.057,0.711 ± 0.25,1.085 ± 0.0071
O=C(O)c1ccccc1Nc1ccccc1,1.08 ± 0.15,1.03 ± 0.14,1.04 ± 0.057,1.09 ± 0.099,0.911 ± 0.17
COc1cc(O)c(C(=O)/C=C/c2ccc(OC)c(O)c2)c(OC)c1,1.06 ± 0.098,0.975 ± 0.093,1.1 ± 0.042,0.975 ± 0.064,0.8395 ± 0.00071
COc1cc2ccc(=O)oc2cc1O,1.09 ± 0.064,1.09,1.12 ± 0.085,0.999 ± 0.059,0.892 ± 0.12
CC(C)[C@H](NC(=O)[C@H](Cc1ccc(O)cc1)NC(=O)[C@@H](NC(=O)C(F)(F)F)C(C)C)C(=O)O,0.957 ± 0.028,0.94 ± 0.021,0.969 ± 0.025,0.842 ± 0.12,0.845 ± 0.035
CC[C@]12CCCN3CCc4c(n(c5ccccc45)[C@@](O)(C(=O)OC)C1)[C@@H]32,1.02 ± 0.047,0.953 ± 0.096,1.03 ± 0.014,0.981 ± 0.11,0.971
CN(C)CCc1c[nH]c2ccc(Cn3cncn3)cc12,0.968 ± 0.011,1.09 ± 0.064,1.03 ± 0.042,1.09 ± 0.2,1.07 ± 0.099
CC[C@H](C)[C@H](N)C1=N[C@H](C(=O)N[C@@H](CC(C)C)C(=O)N[C@H](CCC(=O)O)C(=O)N[C@H](C(=O)N[C@H]2CCCCNC(=O)[C@H](CC(N)=O)NC(=O)[C@@H](CC(=O)O)NC(=O)[C@H](Cc3cnc[nH]3)NC(=O)[C@@H](Cc3ccccc3)NC(=O)[C@H]([C@@H](C)CC)NC(=O)[C@@H](CCCN)NC2=O)[C@@H](C)CC)CS1,1.05 ± 0.05,1.03 ± 0.021,0.992 ± 0.04,1.03 ± 0.042,1.03 ± 0.021
OCCN1C[C@H](O)[C@@H](O)[C@H](O)[C@H]1CO,0.86 ± 0.15,0.957 ± 0.19,0.97 ± 0.025,0.954 ± 0.11,0.988 ± 0.06
O=C1C(CC[S+]([O-])c2ccccc2)C(=O)N(c2ccccc2)N1c1ccccc1 (stereo not given),1.07 ± 0.028,1.09 ± 0.064,1.035 ± 0.0071,0.857 ± 0.079,0.885 ± 0.089
OCCOCCN1CCN(C2=Nc3ccccc3Sc3ccccc32)CC1,1.05 ± 0.094,1 ± 0.15,0.991 ± 0.013,1.03 ± 0.028,1.08 ± 0.014
O=C(O[C@@H]1Cc2c(O)cc(O)cc2O[C@@H]1c1cc(O)c(=O)c2c(O)c(O)cc([C@H]3Oc4cc(O)cc(O)c4C[C@H]3O)c2c1)c1cc(O)c(O)c(O)c1,1.04 ± 0.069,1.15 ± 0.028,1.01 ± 0.021,1.1 ± 0.057,1.04 ± 0.05
COC(=O)Nc1nc2cc(C(=O)c3ccccc3)ccc2[nH]1,0.884 ± 0.069,0.801 ± 0.1,1 ± 0.028,0.896 ± 0.027,0.94 ± 0.023
CCC1(c2ccccc2)C(=O)NCNC1=O,1.02 ± 0.029,0.994 ± 0.15,1 ± 0.025,0.978 ± 0.1,1.06 ± 0.028
COC(=O)C1=CO[C@@H](O[C@@H]2O[C@H](CO)[C@@H](O)[C@H](O)[C@H]2O)[C@H]2[C@@H]1C(=O)C[C@@H]2C,1.03 ± 0.067,0.992 ± 0.083,0.982 ± 0.026,1.08 ± 0.064,1.06 ± 0.021
CCN1CCCC(OC(=O)C(c2ccccc2)c2ccccc2)C1 (stereo not given),0.981,1.01,0.953 ± 0.025,0.941 ± 0.076,1.01 ± 0.07

SMILES,cell viability [1],cell viability [2],cell viability [3],TCF/Wnt firefly luciferase reporter signal [4],TCF/Wnt firefly luciferase reporter signal [5]
Clc1ccccc1CN1CCc2sccc2C1,0.988 ± 0.013,1.07 ± 0.05,1 ± 0.057,0.934 ± 0.036,1.01 ± 0.071
COc1cc(-c2coc3cc(O[C@@H]4O[C@H](CO)[C@@H](O)[C@H](O)[C@H]4O)c(OC)c(O)c3c2=O)cc(O)c1OC,1.1 ± 0.057,1.12 ± 0.078,1.09 ± 0.014,1.01 ± 0.15,0.885 ± 0.023
Cc1onc(-c2ccccc2)c1C(=O)N[C@@H]1C(=O)N2[C@@H]1SC(C)(C)[C@@H]2C(=O)O,0.978 ± 0.032,0.891 ± 0.1,0.978 ± 0.0014,1.21 ± 0.071,1.11 ± 0.028
COc1ccc(C(=O)/C=C/c2ccccc2)cc1,0.964 ± 0.0028,0.977 ± 0.0085,0.972 ± 0.069,0.936 ± 0.04,0.944 ± 0.15
O=C(O)c1cc(=O)c2c(Cl)cc(Cl)cc2[nH]1,0.944 ± 0.12,0.968 ± 0.059,0.976 ± 0.091,0.835 ± 0.021,0.911 ± 0.052
CN(C)CCN(Cc1cccs1)c1ccccn1,1.08 ± 0.028,1.04 ± 0.18,1 ± 0.015,1.01 ± 0.056,1.03 ± 0.028
CC(C)(Oc1ccc(CCNC(=O)c2ccc(Cl)cc2)cc1)C(=O)O,1.05 ± 0.014,1.06 ± 0.064,1 ± 0.069,0.919 ± 0.016,0.986 ± 0.02
C[C@H]1C[C@H]2[C@@H]3CCC4=CC(=O)C=C[C@]4(C)[C@@]3(F)[C@@H](O)C[C@]2(C)[C@@]1(O)C(=O)CO,0.973 ± 0.0099,1.03 ± 0.086,1.01 ± 0.016,0.938 ± 0.027,0.953 ± 0.0028
C[C@@H]1CC(=O)O[C@H](C)Cc2cc(O)cc(O)c2C(=O)O[C@H](C)CC(=O)O[C@H](C)Cc2cc(O)cc(O)c2C(=O)O[C@H](C)CC(=O)O1,0.982 ± 0.0014,0.997 ± 0.047,1.01 ± 0.026,1.05 ± 0.028,0.918 ± 0.042
O=C(OC[C@H]1O[C@@H](OC(=O)c2cc(O)c(O)c(OC(=O)c3cc(O)c(O)c(O)c3)c2)[C@H](OC(=O)c2cc(O)c(O)c(OC(=O)c3cc(O)c(O)c(O)c3)c2)[C@@H](OC(=O)c2cc(O)c(O)c(OC(=O)c3cc(O)c(O)c(O)c3)c2)[C@@H]1OC(=O)c1cc(O)c(O)c(OC(=O)c2cc(O)c(O)c(O)c2)c1)c1cc(O)c(O)c(OC(=O)c2cc(O)c(O)c(O)c2)c1,1.025 ± 0.0071,0.915 ± 0.04,1 ± 0.05,0.794 ± 0.055,0.913 ± 0.047
CC(N/C(=N\C#N)Nc1ccncc1)C(C)(C)C (stereo not given),0.99 ± 0.043,0.904 ± 0.0014,0.989 ± 0.1,0.799 ± 0.04,0.941 ± 0.073
C=C1C(N)CC2CC1C2(C)C (stereo not drawn) [3-AMINO-beta-PINENE],0.974 ± 0.093,0.9965 ± 0.005,0.918 ± 0.024,0.893 ± 0.0071,0.888 ± 0.016
OCC(O)C(O)C(O)C(O)C(O)CO (stereo not given),1.05 ± 0.042,1.035 ± 0.0071,0.986 ± 0.049,0.9515 ± 0.005,1.02 ± 0.091
O=c1cc(-c2ccccc2)oc2cc(O)cc(O)c12,1.01,1.02 ± 0.035,1.02 ± 0.045,1.03 ± 0.23,1.09 ± 0.064
COc1ccc([C@@H]2CC(=O)c3c(O)cc(O[C@@H]4O[C@H](CO[C@@H]5O[C@@H](C)[C@H](O)[C@@H](O)[C@H]5O)[C@@H](O)[C@H](O)[C@H]4O)cc3O2)cc1O,0.995 ± 0.0014,0.973 ± 0.038,1.02 ± 0.014,1.04 ± 0.17,0.988 ± 0.031
O=C1NCC(=O)N2CCCC12 (stereo not given) [Cyclo(glycylprolyl)],0.941 ± 0.037,0.9365 ± 0.005,0.959 ± 0.016,1.2 ± 0.085,0.978 ± 0.073
C=C(C)[C@@H]1CC=C(C(=O)O)CC1,1.055 ± 0.0071,1.04 ± 0.11,0.995 ± 0.035,1.11 ± 0.17,1.055 ± 0.0071
C=C1CC[C@@H]2[C@](C)(CO)[C@H](O)CC[C@@]2(C)[C@@H]1C/C=C1/C(=O)OC[C@H]1O,1.03 ± 0.021,0.963 ± 0.052,1.02 ± 0.014,1.06 ± 0.042,0.987 ± 0.033
